Rows were chosen to be rich in hits. Some 22% of all compounds tested hit in one or more screens of this group.
CYP2C19 act = cytochrome P450 2C19 (human) activation; P33261; recombinant CYP2C19, luciferin-H EGE luminescence; hits give high values; 0 = fully inhibited enzyme, 1 = untreated enzyme; activation factor at 5 µM; 96,000 tested, under 10 active; AID 1025;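 active = activation factor of at least 2 at 5 µM in the primary screen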
Target sequence (P33261 whole entry, looked up): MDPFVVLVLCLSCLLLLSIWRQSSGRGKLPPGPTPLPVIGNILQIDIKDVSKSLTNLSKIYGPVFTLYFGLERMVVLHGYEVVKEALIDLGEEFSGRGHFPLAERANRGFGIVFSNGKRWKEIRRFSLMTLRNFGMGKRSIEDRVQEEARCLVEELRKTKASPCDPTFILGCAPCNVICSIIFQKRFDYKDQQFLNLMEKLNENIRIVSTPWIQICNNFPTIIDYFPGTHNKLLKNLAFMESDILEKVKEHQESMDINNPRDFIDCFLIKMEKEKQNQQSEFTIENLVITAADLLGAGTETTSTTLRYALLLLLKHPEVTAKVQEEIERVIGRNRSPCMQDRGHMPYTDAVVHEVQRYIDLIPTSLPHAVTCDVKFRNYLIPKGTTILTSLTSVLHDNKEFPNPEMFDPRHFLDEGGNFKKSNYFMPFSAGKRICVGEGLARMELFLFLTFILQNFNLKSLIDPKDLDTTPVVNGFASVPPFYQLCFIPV
CYP2C9 act = CYP2C9 (human) activation | AID 1024 | 1.4% of 96,000 active | recombinant CYP2C9, luciferin-H conversion, luminescence; hits give high values; factor 1 = untreated enzyme, 0 = blocked | P11712 | activation factor at 5 µM;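 active = activation factor of 2 or more for CYP2C9 at a 5 µM dose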
CYP2C9 inh = blocks human cytochrome P450 2C9 | P11712 | CYP2C9 Supersomes, luciferin-H conversion, luminescence | inhibition, % at 5 µM | 20% of 96,000 active;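 active = blocking of liver enzyme CYP2C9 beyond about 50% at 5 µM, limit read from the data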
CYP2C19 inh = blocks human cytochrome P450 2C19; P33261; CYP2C19 Supersomes, luciferin-H EGE luminescence, 30 min; inhibition, % at 5 µM; 21% of 96,000 active;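 active = CYP2C19 inhibition above a set limit at 5 µM in the primary screen, cut at about 50% in these data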
Measles CPE = protection of cells from measles virus; Measles virus-infected cells, CPE protection, absorbance; protection (pct of control), % at 4 µM; 1.5% of 140,000 active; in the data active = protection mostly above about 24%, no sharp cut-off; inactive = mostly below about 26%
Hits are given with their value; – = inactive; · = not tested or not shown.

SMILES	CYP2C19 act	CYP2C9 act	CYP2C9 inh	CYP2C19 inh	Measles CPE
COc1ccc(C(=O)c2sc(Nc3cccc(OC)c3)c(C(=O)Nc3cccc(C)c3C)c2N)cc1	–	–	52	–	–
O=C(COC(=O)c1ccc2[nH]c3c(c2c1)CCCC3)Nc1ccc(Cl)cc1Cl	·	·	·	·	–
Cc1ccc2[nH]c(=O)c(CN(CCO)Cc3nnnn3CCc3ccccc3)cc2c1	–	–	–	70.8	–
COc1ccc(OC)c(S(=O)(=O)Nc2ccccc2C)c1	–	–	–	86.9	–
c1ccc2c(Nc3nnc(-c4ccncc4)s3)cccc2c1	–	–	90	96	–
Cn1nnc2cc(C(=O)N3CCN(c4ccccc4)CC3)ccc21	–	–	–	–	43
Cc1ccc2oc(-c3cccc(NC(=O)Cc4cccs4)c3)nc2c1	–	–	83.5	–	–
CNC(=O)c1ccsc1NC(=O)c1ccc(Cl)s1	–	–	68.5	77.3	–
CC1(C)CC(n2c(NCCO)nc3c(c2=O)C2(CCCC2)Cc2ccccc2-3)CCO1 (centres undefined)	–	–	84	84	–
C/C(NCc1cccnc1)=C(\C#N)C(=O)NCc1ccccc1	–	–	–	82	–
N#Cc1ccsc1NC(=O)COC(=O)c1cc2ccccc2cc1O	·	·	·	·	–
CCCn1c(SCC(=O)N2c3ccccc3CC2C)nnc1-c1ccco1 (centres undefined)	·	·	·	·	–
CCC(CC)C(=O)Nc1ccc(Cl)c(Cl)c1	–	–	–	66.8	–
Cc1ccc(NC(=O)c2cc3c(s2)CCC3)cc1S(=O)(=O)N1CCOCC1	–	–	–	–	–
CCS(=O)(=O)N1Cc2ccccc2CC1C(=O)Nc1ccc(C)cc1 (centres undefined)	–	–	61.1	86.4	–
Cc1cc(C)n(-c2ncnc3sc4c(c23)CCCC4)n1	–	–	–	57	–
Cc1cccc(OCC(=O)Nc2ccc(C(=O)NCc3cccnc3)cc2)c1	–	–	–	53	–
O=c1cc(-c2c(F)c(F)c(F)c(F)c2F)oc2ccccc12	–	–	–	–	–
CN1CC(c2ccc(C#N)cc2)C2(COc3ccccc3C2=O)C12C(=O)Nc1ccccc12 (centres undefined)	–	–	–	–	–
O=C1CCSc2ccc(Cl)cc2N1Cc1cccc(Cl)c1	–	–	–	63.7	–
CCOc1ccc(OCC(=O)c2c(O)c3ccccc3oc2=O)cc1	–	–	90.9	–	–
COc1ccc(-c2nnc3ccc(SCC(=O)Nc4nc5ccccc5s4)nn23)cc1OC	·	·	·	·	–
O=C(CN1CCCCCC1)Nc1ccc(Br)cc1	–	–	–	93	–
Cc1ccc(S(=O)(=O)N(CC(=O)Nc2ccc(Cl)c([N+](=O)[O-])c2)C2CCCCC2)cc1	·	·	·	·	–
CC(=O)Oc1ccc(C2OC(=O)c3ccccc3N2C(C)=O)cc1 (centres undefined)	–	–	–	–	–
SMILES	CYP2C19 act	CYP2C9 act	CYP2C9 inh	CYP2C19 inh	Measles CPE
CCNc1nc(NC(C)C)nc(N(n2cnnc2)S(=O)(=O)c2ccc(C)cc2)n1	·	·	·	·	–
CCOC(=O)Cn1nnnc1CN(CCc1ccccc1)Cc1cc2cc(CC)ccc2[nH]c1=O	–	–	71.5	–	–
C=CCn1c(SCN2C(=O)c3ccccc3C2=O)nc2ccc(Cl)cc2c1=O	·	·	·	·	–
CC(NC(=O)C1(c2cccs2)CCOCC1)c1ccccc1 (centres undefined)	·	·	·	·	–
Cc1ccc(OC(=O)Cn2c(C(F)(F)F)nc3ccccc32)cc1	–	–	–	–	–
COc1ccc(NS(=O)(=O)c2ccc(NC(=O)C3CCCO3)cc2)cc1 (centres undefined)	–	–	65	69	–
CC1=C(C(=O)Nc2ccccc2)C(c2ccc(C)o2)n2c(s/c(=C\c3ccco3)c2=O)=N1 (centres undefined)	–	–	85.3	69.1	–
CCC(=O)Nc1ccc2oc(-c3cccc(C)c3)nc2c1	–	–	–	83.4	–
CCCCN(Cc1cc2cc(OC)ccc2[nH]c1=O)C(=O)c1ccccn1	–	–	–	–	–
O=C(NC1CCCCC1)c1ccc(CS(=O)(=O)Cc2ccccc2F)o1	·	·	·	·	–
CCn1nnnc1-c1ccc(OC)c(S(=O)(=O)Nc2ccc(C(=O)OC)cc2)c1	–	–	–	–	–
CCCC1=C(C(=O)OCC)C(c2cc(Cl)cc(OC)c2OCc2ccccc2)NC(=O)N1 (centres undefined)	–	–	64.5	50.4	–
CCOC(=O)N1CCN(Cc2c(F)cccc2Cl)CC1	–	–	–	–	–
COC(=O)c1ccc(OCCn2cnc3ccccc3c2=O)cc1	–	–	–	–	–
Cc1cccc(NCc2ccccc2O)c1C	–	–	61	96	–
Cc1ccc(C(=O)NC(=S)Nc2ccccc2C(F)(F)F)c(C)c1	·	·	·	·	–
CN1CCN(C(=O)CCCOc2ccc(Cl)cc2Cl)CC1	–	–	–	67	–
CCC(C)c1ccc(NC(=S)NCc2cccnc2)cc1 (centres undefined)	·	·	·	·	–
